Experimental data: PubChem BioAssay (NCATS)
Inconclusive results are not listed. The source made the active and inactive calls. The call rests on the fitted dose curve; in most records, active means well fitted curve in the direction sought with a large enough effect; inconclusive means small, poorly fitted or top-dose-only effect, or another doubt; inactive means no such curve, though single readings can be large or run the other way.

assay: qHTS Assay for Identifying Gametocytocidal Compounds (AID 743244);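 on max response: actives lower the fluorescent signal which means gametocytes are killed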; details: P. falciparum 3D7 stage III-V gametocytes, alamarBlue, 72 h; max response: hits give low values
Source text: Malaria cases and deaths have dropped 50% in 29 countries since 2000 due to the combined effects of long-lasting insecticidal bednets, indoor residual spraying, and artemisinin-based combination therapies (ACTs). This success has raised hopes for malaria eradication and consequently stimulated interest in developing new reagents that block gametocyte transmission such as novel and safe gametocytocidal drugs. However, previous drug development efforts have focused primarily on the asexual parasites that cause symptoms, but not malaria transmission. Consequently, patients can remain infectious for weeks after the clearance of asexual parasites and clinical symptoms. To be transmitted from person to person via a mosquito, the parasites must switch from asexual to sexual development and produce male and female gametocytes. Malaria gametocytes consist of five stages (I, II, III, IV and V). The late stage gametocytes (III, IV and V) are difficult to be cultured in vitro and the long lifespan of mature gametocytes allows them being transmitted from host to mosquitoes unless they are completely eliminated by gametocytocidal agents. To identify gametocytocidal compounds which are capable of killing late stage P. falciparum gametocytes, a high throughput gametocyte viability assay was employed. This assay uses oxidoreduction indicator, alamarBlue, as a general measure of metabolic activity of gametocytes. Within live cells, the nonfluorescent resazurin is reduced to resorufin, a bright red fluorescence dye. Fluorescence decreases upon treatment of gametocytocidal compounds. P. falciparum gametocyte (3D7 strain) was used in this study.
The 1536-well gametocycidal viability assay was based on the previous method of Tanaka et al. Stage III-V gametocytes were tested against three compound libraries, including 4265 compounds from NCGC pharmaceutical collection, 400 from Malaria Box library, and 550 from an internal collection of kinase inhibitors. Briefly, 2.5 ul/well incomplete medium was dispensed into each well of 1,536-well plates using the Multidrop Combi followed by 23 nl compound transferring using the NX-TR Pintool (WAKO Scientific Solutions, San Diego, CA). Then, 2.5 ul/well of gametocytes was dispensed with a seeding density of 20,000 cells/well using the Multidrop Combi. The assay plates were incubated for 72 h at 37C with 5% CO2. After addition of 5 ul/well of 2X AlamarBlue dye (Life Technologies, cat. no. DAL1100), the plates were incubated for 24 h at 37C with 5% CO2 and then were read in a fluorescence detection mode (Ex = 525 nm, Em = 598 nm) on a ViewLux plate reader (PerkinElmer).
On the % scale 0 is the no-effect control and ±100 the full control effect; potency means the concentration at half of the fitted maximal effect.

Row | SMILES | max response | Potency
1 | CC(N)(Cc1ccc(O)c(O)c1)C(=O)O (stereo not given) | 8.06% (inactive) | 
2 | N=C(N)SCCc1cnc[nH]1 | 9.89% (inactive) | 
3 | Cc1ccc2c(c1)C(N1CCN(C)CC1)=Nc1cccnc1N2 | 23% (inactive) | 
4 | CNc1ncnc2c1ncn2[C@H]1C[C@H](OP(=O)(O)O)[C@@H](COP(=O)(O)O)O1 | 21.7% (inactive) | 
5 | Clc1nccc2c1ccc1ccccc12 | 7.1% (inactive) | 
6 | CCCCS(=N)(=O)CC[C@H](N)C(=O)O (stereo not given in full) | 6.27% (inactive) | 
7 | CCCCCCCCCCCCCCSCC(=O)O | 30.8% (inactive) | 
8 | Cc1nc(N=Nc2cc(S(=O)(=O)O)c3cc([N+](=O)[O-])cc(S(=O)(=O)O)c3c2)c(COP(=O)(O)O)c(C=O)c1O | -2.01% (inactive) | 
9 | NC(Cc1cccc(-c2ccccc2CP(=O)(O)O)c1)C(=O)O (stereo not given) | 13.4% (inactive) | 
10 | CC(C)[C@@H]1CC[C@@H](C)C[C@@H]1P(=O)(c1ccccc1)c1ccccc1 | 7.79% (inactive) | 
11 | C[C@H](NC(=O)/C(C#N)=C/c1ccc(O)c(O)c1)c1ccccc1 | -11% (inactive) | 
12 | c1ccc(C(NCCNC(c2ccccc2)c2ccccc2)c2ccccc2)cc1 | -2.86% (inactive) | 
13 | CCCCCCCCCC(=O)NC(CN1CCOCC1)[C@H](O)c1ccccc1 (stereo not given in full) |  | 3.55 µM (active)
14 | NC(=Nc1ccccc1)NC(=O)c1nc(Cl)c(N)nc1N | 12.9% (inactive) | 
15 | CC(C)(C)c1ccc(/C=C/C(=O)Nc2ccc3c(c2)OCCO3)cc1 | 13.4% (inactive) | 
16 | COC(=O)C(N)Cc1ccc(Cl)cc1 (stereo not given) | 4.72% (inactive) | 
17 | NC1CCN(O)C1=O (stereo not given) | 19.4% (inactive) | 
18 | N#C/C(=C\c1ccc(O)c(O)c1)C(=O)NCCc1ccccc1 | 5.86% (inactive) | 
19 | O=C(O)[C@H]1NCCC[C@H]1C(=O)O | 8.68% (inactive) | 
20 | Cc1cc2c(cc1Cl)N(C(=O)Nc1ccnc3ccccc13)CC2 | 6.93% (inactive) | 

Row | SMILES | max response | Potency
21 | Cc1cc(Cn2cnc3c2C[C@@H](C(=O)O)N(C(=O)C(c2ccccc2)c2ccccc2)C3)ccc1N | -5.22% (inactive) | 
22 | O=C(O)c1cc2cc(F)ccc2[nH]1 | 5.51% (inactive) | 
23 | NC(=O)c1cc[n+](CC2=C(C(=O)O)N3C(=O)[C@@H](NC(=O)[C@@H](c4ccccc4)S(=O)(=O)[O-])[C@H]3SC2)cc1 | 7.28% (inactive) | 
24 | N[C@H](C(=O)O)[C@H]1C[C@@H]1C(=O)O | 18.4% (inactive) | 
25 | CC(=O)O[C@H]1CC2(C)[C@@H](C[C@@H](O)[C@H]3[C@@]4(C)CC[C@@H](O)[C@@H](C)[C@@H]4CC[C@@]32C)C1=C(CCC=C(C)C)C(=O)O (stereo not given in full) | 12.4% (inactive) | 
26 | O=c1ccc2c(OCCCCc3ccccc3)c3ccoc3cc2o1 | 10.3% (inactive) | 
27 | COc1ccc2c(c1)c(CC(=O)O)c(C)n2Cc1ccc(Cl)cc1 | -11.4% (inactive) | 
28 | NCCCCN=C(N)N | 3.59% (inactive) | 
29 | CC1=C(/C=C/C(C)=C/C=C/C(C)=C\C(=O)O)C(C)(C)CCC1 | 17.8% (inactive) | 
30 | CCCC(=O)NCCc1c2n(c3ccc(OC)cc13)CCCc1ccccc1-2 | 19.4% (inactive) | 
31 | CNc1cc(NS(=O)(=O)c2ccc(N)cc2)nc(NC)n1 | 12.8% (inactive) | 
32 | COc1cc(N)c(Cl)cc1C(=O)OCCN1CCCCC1 | 4.04% (inactive) | 
33 | COc1cccc(OC)c1OCCNCC1CSc2ccccc2O1 (stereo not given) | 8.7% (inactive) | 
34 | CC(=O)NNC(=O)N1Cc2ccccc2Oc2ccc(Cl)cc21 | 7.75% (inactive) | 
35 | C/C(=C\c1ccc(C(=O)O)cc1)c1ccc2c(c1)C(C)(C)CCC2(C)C | 19.4% (inactive) | 
36 | CC(N)=O | 12.7% (inactive) | 
37 | CC(=O)NCCc1c[nH]c2ccc(O)cc12 | 28.4% (inactive) | 
38 | Nc1ncnc2c1nc(Br)n2C1OC2COP(=O)(O)O[C@@H]2C1O (stereo not given in full) | 31.4% (inactive) | 
39 | O=C(OCCN1CCOCC1)C1(c2ccccc2)CCCCC1 | 16.2% (inactive) | 
40 | N=C(N)SCCN | -1.63% (inactive) | 
